Measurements: PubChem BioAssay
For some assays here: Potency and affinity values are given separately. The source made the active and inactive calls.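 How the source made its calls, unless noted: active means primary screen activator hit with a dose response curve and TRPC4 channel activation at any tested dose; inactive means no activation, no dose response, or not a primary hit.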

Key:
[1] = test system: TRPC4 beta (transient receptor potential cation channel C4), mouse; assay: activators of mouse TRPC4 channel, confirmation, cell-based, Fluo4 calcium, HEK293 TRPC4beta/mu-opioid, duplicates, 10 µM (AID 2426;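 active means fluorescence ratio normalized to control raised more than 50% in primary screen plus both repeat runs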); settings: Fluo4 calcium fluorescence, at 10 µM; hits give high values
[2] = test system: transient receptor potential cation channel C4 beta (TRPC4), mouse; assay: activators of mouse TRPC4 channel, confirmation, cell-based, second round, Fluo4, HEK293 TRPC4beta/mu-opioid, 1 µM (AID 2461;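 active means primary screen active and over 50% activation in each of two duplicate runs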); settings: Fluo4 calcium fluorescence, at 1 µM; hits give high values
[3] = test system: TRPC4 (transient receptor potential cation channel C4 beta), mouse; assay: positive allosteric modulators of mouse TRPC4, confirmation, cell-based, second round, Fluo-4, HEK293 TRPC4beta/mu-opioid, 1 µM (AID 2554;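 active means primary screen hit whose fluorescence ratio, in both repeats, exceeds the weak agonist control mean by 3 SD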); settings: DAMGO EC20, Fluo-4 calcium flux, at 1 µM; hits give high values
[4] = test system: TRPC4 beta (transient receptor potential cation channel C4), mouse; assay: positive allosteric modulators of mouse TRPC4, confirmation, cell-based, Fluo-4, HEK293 TRPC4beta/mu-opioid (AID 2555;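 active means primary screen hit whose calcium fluorescence ratio, in both repeats, exceeds the weak agonist control mean by 3 SD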); settings: DAMGO EC20, Fluo-4 calcium flux, at 10 µM; hits give high values
[5] = target: Short transient receptor potential channel 4 (Mus musculus) (UniProt Q9QUQ5); assay: inhibitors of mouse TRPC4 channel, confirmation, cell-based, Fluo4, HEK293 TRPC4beta/mu-opioid (AID 2636;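 active means calcium signal cut by more than 3 SD below the full-agonist control yet still positive, in both repeats and the earlier primary screen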); settings: DAMGO, Fluo4 calcium flux, at 10 µM; hits give high values
Short transient receptor potential channel 4 (Mus musculus), sequence (Q9QUQ5 whole entry, looked up): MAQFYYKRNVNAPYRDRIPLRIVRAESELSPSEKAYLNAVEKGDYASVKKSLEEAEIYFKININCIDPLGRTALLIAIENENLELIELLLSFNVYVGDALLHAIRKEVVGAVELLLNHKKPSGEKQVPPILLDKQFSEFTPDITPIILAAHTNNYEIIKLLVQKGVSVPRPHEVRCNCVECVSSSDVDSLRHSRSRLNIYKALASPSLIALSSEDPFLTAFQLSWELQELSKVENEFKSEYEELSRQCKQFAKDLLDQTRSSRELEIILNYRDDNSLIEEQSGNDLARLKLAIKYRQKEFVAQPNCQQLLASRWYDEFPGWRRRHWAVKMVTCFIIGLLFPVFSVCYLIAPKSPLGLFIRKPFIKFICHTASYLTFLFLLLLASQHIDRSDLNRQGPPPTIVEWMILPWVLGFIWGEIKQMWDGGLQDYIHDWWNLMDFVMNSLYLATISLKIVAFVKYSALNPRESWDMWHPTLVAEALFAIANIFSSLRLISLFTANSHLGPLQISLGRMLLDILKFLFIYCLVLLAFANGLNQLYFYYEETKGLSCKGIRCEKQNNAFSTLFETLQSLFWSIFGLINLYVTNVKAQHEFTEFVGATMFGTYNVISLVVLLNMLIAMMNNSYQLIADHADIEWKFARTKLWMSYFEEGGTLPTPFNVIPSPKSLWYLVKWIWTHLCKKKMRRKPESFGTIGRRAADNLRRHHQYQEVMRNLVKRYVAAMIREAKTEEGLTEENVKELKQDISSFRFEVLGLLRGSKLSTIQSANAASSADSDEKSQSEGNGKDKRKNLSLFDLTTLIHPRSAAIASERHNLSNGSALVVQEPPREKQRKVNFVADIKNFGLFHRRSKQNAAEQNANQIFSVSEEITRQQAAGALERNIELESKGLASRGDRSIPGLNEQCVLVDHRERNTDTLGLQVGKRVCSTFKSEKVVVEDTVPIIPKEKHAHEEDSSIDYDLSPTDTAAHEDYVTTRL

[6] = target: Short transient receptor potential channel 4 (Mus musculus) (UniProt Q9QUQ5); assay: inhibitors of mouse TRPC4 channel, confirmation, cell-based, second round, Fluo4, HEK293 TRPC4beta/mu-opioid, 1 µM (AID 2637;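 active means calcium signal ratio cut to more than 3 SD under the fully stimulated control mean yet still positive, in both repeats and the primary screen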;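 on inhibition: percent of integrated ratio relative to wells lacking test compound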); settings: Fluo4 calcium flux, DAMGO, at 1 µM; hits give high values
[7] = target: Short transient receptor potential channel 4 (Mus musculus) (UniProt Q9QUQ5); assay: mouse TRPC4 channel activators, dose response, cell-based, HEK293 TRPC4/mu-opioid, Fluo-4 calcium (AID 434937)
[8] = target: Short transient receptor potential channel 4 (Mus musculus) (UniProt Q9QUQ5); assay: TRPC4 positive allosteric modulators, dose response, cell-based, HEK293 TRPC4/mu-opioid, Fluo-4 calcium, EC20 DAMGO (AID 434941;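 active means earlier screen potentiator hit that boosts the TRPC4 ion channel at some dose, with a dose response; inactive means no potentiation, no dose response, or not a prior hit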;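 further: calcium entry triggered by an EC20 dose of DAMGO at the co-expressed mu-opioid receptor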)
[9] = target: Short transient receptor potential channel 6 (Mus musculus) (UniProt Q61143); assay: inhibition of mouse TRPC6 channel, confirmation, selectivity assay for TRPC4 inhibitor project, cell-based, HEK293, membrane potential dye, duplicate (AID 434948;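 active means active in primary screen and both duplicates, each dropping signal beyond three positive-control SD with fluorescence still positive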); settings: HEK293 TRPC6, membrane potential dye fluorescence, at 10 µM, stimulated with maximal-effect acetylcholine; hits give high values
Short transient receptor potential channel 6 (Mus musculus), sequence (Q61143 whole entry, looked up): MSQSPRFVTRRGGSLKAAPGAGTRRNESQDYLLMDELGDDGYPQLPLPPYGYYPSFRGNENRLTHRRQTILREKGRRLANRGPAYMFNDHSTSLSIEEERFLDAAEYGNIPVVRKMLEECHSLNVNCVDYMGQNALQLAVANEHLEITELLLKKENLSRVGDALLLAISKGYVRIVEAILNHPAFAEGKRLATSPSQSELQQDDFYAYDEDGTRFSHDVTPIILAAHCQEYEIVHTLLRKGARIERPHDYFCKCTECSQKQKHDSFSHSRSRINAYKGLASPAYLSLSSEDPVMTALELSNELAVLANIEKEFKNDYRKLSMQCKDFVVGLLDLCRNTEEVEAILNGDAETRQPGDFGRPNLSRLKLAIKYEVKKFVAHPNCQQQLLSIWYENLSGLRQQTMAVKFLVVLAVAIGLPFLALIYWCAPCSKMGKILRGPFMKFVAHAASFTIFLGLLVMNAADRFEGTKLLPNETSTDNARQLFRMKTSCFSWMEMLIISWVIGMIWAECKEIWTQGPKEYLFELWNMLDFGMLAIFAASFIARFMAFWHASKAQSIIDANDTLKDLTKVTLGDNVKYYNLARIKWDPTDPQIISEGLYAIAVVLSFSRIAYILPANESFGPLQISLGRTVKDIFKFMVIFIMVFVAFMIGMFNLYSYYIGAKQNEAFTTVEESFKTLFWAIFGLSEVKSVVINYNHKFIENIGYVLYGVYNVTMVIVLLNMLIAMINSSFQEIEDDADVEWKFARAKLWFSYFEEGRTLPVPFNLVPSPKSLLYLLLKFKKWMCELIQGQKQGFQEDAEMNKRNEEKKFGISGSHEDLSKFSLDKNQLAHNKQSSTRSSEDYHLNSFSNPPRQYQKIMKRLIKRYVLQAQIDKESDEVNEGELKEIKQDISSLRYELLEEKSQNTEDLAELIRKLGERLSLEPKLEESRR

[10] = target: Short transient receptor potential channel 6 (Mus musculus) (UniProt Q61143); assay: activation of mouse TRPC6 channel, confirmation, selectivity assay for TRPC4 activator project, cell-based, HEK293, membrane potential dye, duplicate (AID 434950;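 active means membrane potential signal rise above negative control mean plus 3 SD in both duplicates, also active in the earlier TRPC4 screen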); settings: HEK293 TRPC6, membrane potential fluorescence, at 10 µM; hits give high values
[11] = target: Short transient receptor potential channel 6 (Mus musculus) (UniProt Q61143); assay: TRPC6 potentiation by TRPC4 potentiator hits, confirmation, selectivity assay for TRPC4 potentiator project, HEK293 cells, membrane potential dye, duplicate (AID 434952;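 active means compound raising the membrane signal above positive-control mean plus 3 SD in both repeats, and a primary screen hit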); settings: HEK293 TRPC6, membrane potential dye fluorescence, at 10 µM, maximal acetylcholine added after compound; hits give high values
[12] = target: Short transient receptor potential channel 4 (Mus musculus) (UniProt Q9QUQ5); assay: calcium flux activators in TRPC4/5HT1a cells, counter-screen for TRPC4 activator project, cell-based, second counter screen, HEK293 TRPC4/5HT1a, Fluo-4 (AID 434977;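 active means calcium signal rise above buffer-control mean plus 5 SD in both duplicates, and also a hit in the primary screen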); settings: Fluo-4 calcium flux, at 10 µM; hits give high values
[13] = calcium flux inhibitors in TRPC4/5HT1a cells, confirmation, counter-screen for TRPC4 inhibitor project, cell-based, second counter screen, HEK293 TRPC4/5HT1a, Fluo-4 (AID 434978;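 active means primary screen active whose calcium signal fell more than 3 SD beyond the full-serotonin control mean in both duplicate plates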;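 on outcome: serotonin given first at submaximal then at maximal dose after compound preincubation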); settings: Fluo-4 calcium flux, at 10 µM, serotonin added to trigger calcium flux; hits give high values
[14] = test system: TRPC4 (mouse), co-expressed with 5HT1a in HEK293; assay: calcium flux potentiators in TRPC4/5HT1a cells, confirmation, counter-screen for TRPC4 potentiator project, cell-based, second counter screen, HEK293 TRPC4/5HT1a, Fluo-4 (AID 434979;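 active means signal rise over 3 SD above mean of control wells given weak agonist, in both repeats and first screen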); settings: Fluo-4 calcium flux, at 10 µM, serotonin added at its EC20 dose; hits give high values
[15] = calcium flux activation in mu-opioid HEK293 cells, confirmation, counter-screen for TRPC4 activator project, cell-based, HEK293 mu-opioid receptor line (AID 449723;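 active means hit in primary screen, with calcium signal over 5 SD above buffer well mean in both duplicates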;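 further: counter screen cells carry the mu-opioid receptor alone and lack TRPC4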); settings: Fluo-4 calcium fluorescence, at 10 µM; hits give high values
[16] = calcium flux enhancement in mu-opioid HEK293 cells, confirmation, counter-screen for TRPC4 allosteric potentiator project, cell-based, HEK293 mu-opioid receptor line (AID 449724;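 active means calcium signal rise more than 3 SD above the low-dose agonist control mean, in both duplicate plates and the primary screen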); settings: Fluo-4 calcium flux, at 10 µM, compound added before EC20 DAMGO stimulus; hits give high values

SMILES | outcome [1] | outcome [2] | outcome [3] | outcome [4] | inhibition [5] | inhibition [6] | outcome [7] | outcome [8] | outcome [9] | outcome [10] | outcome [11] | outcome [12] | inhibition [13] | outcome [14] | outcome [15] | outcome [16] | outcome [13] | outcome [6] | inhibition [9] | outcome [5]
CN(C)C(CNC(=O)c1ccccc1OCc1ccc(Cl)cc1)c1ccco1 (centres undefined) | inactive | inactive | inactive | inactive | 84% (active) | 62% (active) | inactive | inactive | inactive | inactive | inactive | inactive | 23% (active) | inactive | inactive | inactive |  |  |  | 
CCn1nc(C)c(CN2CCCC(CO)(Cc3cccc(Cl)c3)C2)c1C (centres undefined) | inactive | inactive | inactive | inactive | 90% (active) | 49% (active) | inactive | inactive | inactive | inactive | inactive | inactive |  | inactive | inactive | inactive | inactive |  |  | 
CC(C)(C)c1cc2cccnc2n1Cc1ccccc1 | inactive | inactive | inactive | inactive | 95% (active) | 70% (active) | inactive | inactive | inactive | inactive | inactive | inactive | 15.4% (active) | inactive | inactive | inactive |  |  |  | 
CCOC(=O)CSc1nc2c(sc(=S)n2-c2ccccc2OC)c(=O)n1-c1ccccc1OC | inactive | inactive | inactive | inactive | 71% (active) | 38% (active) | inactive | inactive | inactive | inactive | inactive | inactive | 31.3% (active) | inactive | inactive | inactive |  |  |  | 
CCOc1ccc(CN2CCN(C(=O)c3ccccc3)CC2)cc1 | inactive | inactive | inactive | inactive | 79% (active) |  | inactive | inactive | inactive | inactive | inactive | inactive | 44.7% (active) | inactive | inactive | inactive |  | inactive |  | 
COc1ccc(/C=C2\SC(=S)N(C(Cc3ccccc3)C(=O)O)C2=O)cc1 (centres undefined) | inactive | inactive | inactive | inactive | 88% (active) |  | inactive | inactive | inactive | inactive | inactive | inactive | 32.2% (active) | inactive | inactive | inactive |  | inactive |  | 
COc1ccc(Nc2c3c(nc4ccccc24)CCC3)cc1 | inactive | inactive | inactive | inactive | 98% (active) |  | inactive | inactive | inactive | inactive | inactive | inactive | 22.1% (active) | inactive | inactive | inactive |  | inactive |  | 
CCOC(=O)C1(Cc2ccccc2)CCN(CC2CC=CCC2)CC1 (centres undefined) | inactive | inactive | inactive | inactive | 93% (active) |  | inactive | inactive | inactive | inactive | inactive | inactive |  | inactive | inactive | inactive | inactive | inactive |  | 
C=CCNc1nc(N2CCCC2)nc2ccccc12 | inactive | inactive | inactive | inactive | 98% (active) | 74% (active) | inactive | inactive |  | inactive | inactive | inactive | 19.9% (active) | inactive | inactive | inactive |  |  | 37.5% (active) | 
CCn1c(=N)n(CC(=O)c2ccc(Br)s2)c2ccccc21 | inactive | inactive | inactive | inactive |  |  | inactive | inactive |  | inactive | inactive | inactive |  | inactive | inactive | inactive | inactive | inactive | 59% (active) | inactive
O=C(NCCN1CCOCC1)c1ccc2c(c1)N(Cc1ccc(F)cc1)C(=O)CS2 | inactive | inactive | inactive | inactive |  |  | inactive | inactive | inactive | inactive | inactive | inactive |  | inactive | inactive | inactive | inactive | inactive |  | inactive
OCCNCc1cc(Br)ccc1OCc1ccc(F)cc1 | inactive | inactive | inactive | inactive | 94% (active) | 45% (active) | inactive | inactive | inactive | inactive | inactive | inactive | 21.1% (active) | inactive | inactive | inactive |  |  |  | 
NC(=NC1CCCCC1)c1ccc(Cl)cc1 | inactive | inactive | inactive | inactive | 97% (active) | 66% (active) | inactive | inactive | inactive | inactive | inactive | inactive | 22.8% (active) | inactive | inactive | inactive |  |  |  | 
CN1/C(=C\C(=O)C[n+]2ccc3ccccc3c2)C(C)(C)c2ccccc21 | inactive | inactive | inactive | inactive | 96% (active) |  | inactive | inactive | inactive | inactive | inactive | inactive |  | inactive | inactive | inactive | inactive | inactive |  | 
